Measurements from the supplement of paper PMC11732987, “Enantioselective OTUD7B fragment discovery through chemoproteomics screening and high-throughput optimisation” (Communications Chemistry, 2025).

Columns and labels:
Test in all cases: log2 ratio of Biotin-Ahx-Ub-VS probe labelling (fragment/DMSO); higher = less target engagement (more negative = stronger competition), active = hit call of the paper (q ≤ 0.05, log2 ratio ≤ -1)
Conditions in all cases: compound concentration: 200 uM; treatment time: 3 h
USP19 = target: T1, USP19 (UniProt O94966)
T1 sequence (whole entry): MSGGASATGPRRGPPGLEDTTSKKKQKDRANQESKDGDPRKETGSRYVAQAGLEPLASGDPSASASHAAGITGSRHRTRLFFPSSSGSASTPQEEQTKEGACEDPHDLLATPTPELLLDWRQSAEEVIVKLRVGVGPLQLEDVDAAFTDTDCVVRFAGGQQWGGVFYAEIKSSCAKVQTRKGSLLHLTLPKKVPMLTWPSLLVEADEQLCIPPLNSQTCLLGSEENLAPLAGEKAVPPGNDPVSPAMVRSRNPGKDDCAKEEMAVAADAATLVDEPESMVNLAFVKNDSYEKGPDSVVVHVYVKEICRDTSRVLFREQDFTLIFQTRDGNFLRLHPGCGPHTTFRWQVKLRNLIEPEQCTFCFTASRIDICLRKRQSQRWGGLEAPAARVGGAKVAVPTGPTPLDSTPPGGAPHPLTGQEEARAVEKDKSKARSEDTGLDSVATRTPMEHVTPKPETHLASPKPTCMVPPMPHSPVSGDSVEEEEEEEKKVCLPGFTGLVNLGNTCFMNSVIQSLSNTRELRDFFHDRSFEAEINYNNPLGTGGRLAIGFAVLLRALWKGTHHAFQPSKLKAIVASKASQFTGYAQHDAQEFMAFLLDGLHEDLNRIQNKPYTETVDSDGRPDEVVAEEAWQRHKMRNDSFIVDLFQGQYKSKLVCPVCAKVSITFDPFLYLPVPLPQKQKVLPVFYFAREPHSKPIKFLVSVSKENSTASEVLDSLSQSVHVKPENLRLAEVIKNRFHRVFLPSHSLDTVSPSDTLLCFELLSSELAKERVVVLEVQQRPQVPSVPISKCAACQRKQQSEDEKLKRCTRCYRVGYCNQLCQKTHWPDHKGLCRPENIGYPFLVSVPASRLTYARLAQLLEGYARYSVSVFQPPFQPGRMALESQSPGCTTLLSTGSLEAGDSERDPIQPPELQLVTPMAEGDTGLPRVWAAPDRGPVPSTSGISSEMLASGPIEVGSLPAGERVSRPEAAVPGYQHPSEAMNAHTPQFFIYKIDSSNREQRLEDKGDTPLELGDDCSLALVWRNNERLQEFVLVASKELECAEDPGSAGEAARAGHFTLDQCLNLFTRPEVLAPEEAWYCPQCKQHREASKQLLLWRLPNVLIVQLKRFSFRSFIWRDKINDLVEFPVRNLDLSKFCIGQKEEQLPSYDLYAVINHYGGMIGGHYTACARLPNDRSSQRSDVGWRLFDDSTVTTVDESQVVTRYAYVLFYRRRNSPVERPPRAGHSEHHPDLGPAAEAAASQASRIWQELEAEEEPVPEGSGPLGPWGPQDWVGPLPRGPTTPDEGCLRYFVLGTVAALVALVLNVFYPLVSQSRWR
Procedure, shortened: (§1)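 Values give the average log2 ratio of fragment to vehicle, assessed by unpaired t-test on global-median-normalised Spectronaut label-free quantities. Proteins needed ≥2 unique peptides. HEK293T lysate (495 µg per sample) was treated in triplicate with fragment at 200 µM or vehicle for 3 h and then with Biotin-Ahx-Ub-VS at 0.5 µM final for 1 h. Labelled DUBs were NeutrAvidin-enriched, digested and run by diaPASEF LC-MS/MS.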

USP22 = target: T2, USP22 (UniProt Q9UPT9)
T2 sequence (whole entry): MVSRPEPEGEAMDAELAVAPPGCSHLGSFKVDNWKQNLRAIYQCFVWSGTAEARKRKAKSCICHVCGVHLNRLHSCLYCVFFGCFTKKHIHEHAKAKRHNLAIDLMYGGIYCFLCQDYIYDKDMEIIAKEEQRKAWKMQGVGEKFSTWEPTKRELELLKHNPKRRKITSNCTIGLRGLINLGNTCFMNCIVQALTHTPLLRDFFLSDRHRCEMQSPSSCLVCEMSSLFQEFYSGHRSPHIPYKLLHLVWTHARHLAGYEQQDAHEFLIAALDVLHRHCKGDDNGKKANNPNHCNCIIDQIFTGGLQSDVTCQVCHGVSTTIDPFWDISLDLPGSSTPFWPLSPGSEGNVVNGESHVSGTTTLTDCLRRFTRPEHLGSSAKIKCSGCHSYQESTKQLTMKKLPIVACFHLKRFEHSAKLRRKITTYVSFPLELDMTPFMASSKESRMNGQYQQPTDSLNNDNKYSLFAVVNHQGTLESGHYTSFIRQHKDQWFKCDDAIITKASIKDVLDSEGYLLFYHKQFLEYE
Procedure, shortened: as §1

USP24 = USP24 (UniProt Q9UPU5)
Chain of USP24 (Q9UPU5 whole entry): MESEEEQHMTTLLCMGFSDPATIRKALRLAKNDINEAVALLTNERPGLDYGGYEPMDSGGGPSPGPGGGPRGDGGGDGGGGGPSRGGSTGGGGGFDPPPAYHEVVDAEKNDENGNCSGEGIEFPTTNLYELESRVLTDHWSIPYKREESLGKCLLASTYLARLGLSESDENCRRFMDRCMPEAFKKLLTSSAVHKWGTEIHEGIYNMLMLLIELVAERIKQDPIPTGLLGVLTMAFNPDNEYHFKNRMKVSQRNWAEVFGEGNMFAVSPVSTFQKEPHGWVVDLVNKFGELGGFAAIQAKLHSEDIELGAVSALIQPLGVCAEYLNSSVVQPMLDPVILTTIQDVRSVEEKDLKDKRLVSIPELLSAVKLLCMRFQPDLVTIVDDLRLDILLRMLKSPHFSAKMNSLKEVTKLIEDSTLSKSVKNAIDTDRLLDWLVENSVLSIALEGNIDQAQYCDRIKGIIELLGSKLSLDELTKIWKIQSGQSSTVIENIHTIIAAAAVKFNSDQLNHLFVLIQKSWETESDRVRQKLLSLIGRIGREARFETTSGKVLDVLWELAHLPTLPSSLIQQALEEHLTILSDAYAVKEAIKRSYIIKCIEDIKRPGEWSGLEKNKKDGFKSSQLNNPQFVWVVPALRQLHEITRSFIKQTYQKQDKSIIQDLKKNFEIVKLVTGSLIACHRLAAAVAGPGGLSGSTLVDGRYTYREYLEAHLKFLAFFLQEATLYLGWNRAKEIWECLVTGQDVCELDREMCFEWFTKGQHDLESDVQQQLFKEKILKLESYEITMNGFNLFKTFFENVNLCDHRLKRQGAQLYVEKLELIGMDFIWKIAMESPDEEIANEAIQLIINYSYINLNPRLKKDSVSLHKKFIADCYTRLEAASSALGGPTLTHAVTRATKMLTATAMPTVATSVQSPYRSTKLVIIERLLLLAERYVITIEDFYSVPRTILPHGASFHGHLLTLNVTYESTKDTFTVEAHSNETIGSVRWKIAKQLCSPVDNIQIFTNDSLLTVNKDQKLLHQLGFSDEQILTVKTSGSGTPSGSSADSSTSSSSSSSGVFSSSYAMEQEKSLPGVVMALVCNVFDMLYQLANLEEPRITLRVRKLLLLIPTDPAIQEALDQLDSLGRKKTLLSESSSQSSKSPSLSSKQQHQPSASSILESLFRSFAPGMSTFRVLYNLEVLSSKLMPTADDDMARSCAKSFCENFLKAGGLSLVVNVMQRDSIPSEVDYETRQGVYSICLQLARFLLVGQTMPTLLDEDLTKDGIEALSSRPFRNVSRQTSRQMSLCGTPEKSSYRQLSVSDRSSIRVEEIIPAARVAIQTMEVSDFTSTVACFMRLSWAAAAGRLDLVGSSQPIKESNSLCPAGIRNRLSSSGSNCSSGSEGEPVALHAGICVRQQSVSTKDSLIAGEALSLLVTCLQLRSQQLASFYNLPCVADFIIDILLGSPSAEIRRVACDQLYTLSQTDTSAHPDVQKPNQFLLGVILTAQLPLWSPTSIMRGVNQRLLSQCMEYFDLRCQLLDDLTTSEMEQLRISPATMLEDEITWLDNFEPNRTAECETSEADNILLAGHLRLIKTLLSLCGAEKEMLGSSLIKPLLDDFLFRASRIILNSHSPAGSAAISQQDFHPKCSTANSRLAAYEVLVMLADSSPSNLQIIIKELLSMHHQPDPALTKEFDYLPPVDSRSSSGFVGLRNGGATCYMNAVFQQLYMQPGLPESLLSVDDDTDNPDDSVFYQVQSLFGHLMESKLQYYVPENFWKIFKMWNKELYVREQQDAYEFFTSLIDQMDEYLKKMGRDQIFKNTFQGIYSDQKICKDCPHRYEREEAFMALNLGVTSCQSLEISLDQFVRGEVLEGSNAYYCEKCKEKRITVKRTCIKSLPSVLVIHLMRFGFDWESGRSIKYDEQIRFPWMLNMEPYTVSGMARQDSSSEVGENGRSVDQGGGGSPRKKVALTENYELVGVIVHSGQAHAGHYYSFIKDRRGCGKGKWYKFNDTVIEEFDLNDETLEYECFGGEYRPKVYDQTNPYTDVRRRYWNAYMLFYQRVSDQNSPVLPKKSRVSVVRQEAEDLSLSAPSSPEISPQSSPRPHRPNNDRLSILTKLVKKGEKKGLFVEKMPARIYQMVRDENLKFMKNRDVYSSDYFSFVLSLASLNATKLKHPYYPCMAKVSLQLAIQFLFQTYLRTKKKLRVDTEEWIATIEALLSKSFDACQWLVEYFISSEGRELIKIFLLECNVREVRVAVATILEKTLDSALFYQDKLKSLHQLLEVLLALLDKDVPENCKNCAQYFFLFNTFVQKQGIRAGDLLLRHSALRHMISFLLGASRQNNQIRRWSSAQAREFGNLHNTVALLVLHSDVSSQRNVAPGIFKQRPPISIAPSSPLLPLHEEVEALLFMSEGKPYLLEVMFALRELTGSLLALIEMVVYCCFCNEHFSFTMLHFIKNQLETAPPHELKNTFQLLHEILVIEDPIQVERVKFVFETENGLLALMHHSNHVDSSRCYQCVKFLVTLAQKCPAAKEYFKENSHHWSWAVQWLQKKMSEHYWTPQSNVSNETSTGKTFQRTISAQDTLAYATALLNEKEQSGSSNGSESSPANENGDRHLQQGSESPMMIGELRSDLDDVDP
Procedure, shortened: as §1

USP25 = target: T3, USP25 (UniProt Q9UHP3)
T3 sequence (whole entry): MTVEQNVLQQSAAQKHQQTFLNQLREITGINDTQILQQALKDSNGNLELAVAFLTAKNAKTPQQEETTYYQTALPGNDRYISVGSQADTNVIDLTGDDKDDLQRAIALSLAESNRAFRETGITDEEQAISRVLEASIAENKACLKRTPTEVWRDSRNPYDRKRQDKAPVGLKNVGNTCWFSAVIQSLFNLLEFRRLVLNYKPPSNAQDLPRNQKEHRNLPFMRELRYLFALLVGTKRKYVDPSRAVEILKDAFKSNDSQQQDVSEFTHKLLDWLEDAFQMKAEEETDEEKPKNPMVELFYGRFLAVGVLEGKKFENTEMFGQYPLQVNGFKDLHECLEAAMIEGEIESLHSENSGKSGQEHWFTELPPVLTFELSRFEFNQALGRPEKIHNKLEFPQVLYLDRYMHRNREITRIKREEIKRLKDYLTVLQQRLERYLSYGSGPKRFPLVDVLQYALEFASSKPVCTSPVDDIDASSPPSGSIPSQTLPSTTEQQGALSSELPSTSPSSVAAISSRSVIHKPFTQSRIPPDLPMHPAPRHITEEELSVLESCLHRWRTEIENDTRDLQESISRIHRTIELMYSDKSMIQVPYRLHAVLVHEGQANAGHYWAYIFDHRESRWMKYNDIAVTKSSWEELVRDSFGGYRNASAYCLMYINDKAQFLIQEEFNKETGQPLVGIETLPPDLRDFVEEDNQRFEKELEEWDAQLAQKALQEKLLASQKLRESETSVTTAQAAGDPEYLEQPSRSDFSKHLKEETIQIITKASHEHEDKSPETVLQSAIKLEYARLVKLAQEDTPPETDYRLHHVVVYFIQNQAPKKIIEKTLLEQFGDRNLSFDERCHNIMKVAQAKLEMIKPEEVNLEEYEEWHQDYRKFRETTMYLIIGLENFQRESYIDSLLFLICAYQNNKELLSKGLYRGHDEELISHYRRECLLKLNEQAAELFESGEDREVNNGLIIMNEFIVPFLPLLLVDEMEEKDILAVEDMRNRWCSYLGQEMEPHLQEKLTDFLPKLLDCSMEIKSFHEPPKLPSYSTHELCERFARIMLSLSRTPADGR
Procedure, shortened: as §1

USP28 = target: T4, USP28 (UniProt Q96RU2)
T4 sequence (whole entry): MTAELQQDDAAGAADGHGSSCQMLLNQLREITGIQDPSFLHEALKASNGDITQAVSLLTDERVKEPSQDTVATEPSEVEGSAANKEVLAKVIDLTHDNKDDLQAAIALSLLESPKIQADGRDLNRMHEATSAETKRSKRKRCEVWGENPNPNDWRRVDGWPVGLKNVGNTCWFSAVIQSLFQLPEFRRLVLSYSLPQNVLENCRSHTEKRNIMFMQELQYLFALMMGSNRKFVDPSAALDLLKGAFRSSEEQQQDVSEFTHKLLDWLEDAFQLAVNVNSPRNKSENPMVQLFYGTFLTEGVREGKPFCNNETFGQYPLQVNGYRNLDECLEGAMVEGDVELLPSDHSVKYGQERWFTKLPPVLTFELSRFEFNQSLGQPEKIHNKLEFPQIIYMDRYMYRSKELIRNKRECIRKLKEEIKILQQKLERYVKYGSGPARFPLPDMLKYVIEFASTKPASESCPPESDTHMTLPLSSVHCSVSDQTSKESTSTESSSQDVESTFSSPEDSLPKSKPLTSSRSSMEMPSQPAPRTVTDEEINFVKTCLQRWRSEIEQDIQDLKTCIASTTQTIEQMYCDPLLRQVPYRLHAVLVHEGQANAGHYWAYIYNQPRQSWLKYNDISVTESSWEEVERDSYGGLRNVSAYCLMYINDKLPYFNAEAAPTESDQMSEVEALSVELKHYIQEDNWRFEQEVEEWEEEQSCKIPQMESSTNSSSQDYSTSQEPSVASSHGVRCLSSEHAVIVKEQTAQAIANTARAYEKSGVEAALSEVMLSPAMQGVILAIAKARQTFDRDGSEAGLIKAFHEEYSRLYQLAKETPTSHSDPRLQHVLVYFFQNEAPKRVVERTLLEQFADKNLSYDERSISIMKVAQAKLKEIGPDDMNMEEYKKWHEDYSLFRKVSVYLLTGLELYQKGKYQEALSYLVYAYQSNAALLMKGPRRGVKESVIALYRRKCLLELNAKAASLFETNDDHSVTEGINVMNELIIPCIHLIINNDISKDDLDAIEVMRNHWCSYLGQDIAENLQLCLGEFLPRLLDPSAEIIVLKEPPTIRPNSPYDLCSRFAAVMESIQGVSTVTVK
Procedure, shortened: as §1

Measured: log2 ratio of Biotin-Ahx-Ub-VS probe labelling

Cc1ccc(CC(NC(=O)CCl)c2ccccn2)cc1.Cl (stereo not given)
inactive: USP19 0.168 | USP22 -0.153 | USP24 -0.13 | USP25 -0.098 | USP28 -0.126
